Assay outcomes from PubChem BioAssay.
Compounds with a hit are over-represented: about 11% of the library has one in this group of screens.
HEK293 tox: Cytotoxic Profiling in HEK 293 Cell Line of Diverse Libraries Using Quantitative High-Throughput Screening | HEK 293 viability, ATP luminescence (CellTiter-Glo), 48-72 h | Potency, µM (top dose mostly 115 µM), actives largely listed as inhibitors | 94,000 compounds, 6.6% hits; further: nearly all actives have a fitted effect of over 60% in size
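CellTiter-Glo luminescence (cellular ATP) was read after 48 or 72 hr of compound exposure at 37 degree Celsius. Cells were HEK 293 plated at 250 cells/well.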
Luciferase inh: Firefly luciferase inhibition profiling of diverse chemical library using quantitative high-throughput screening; purified P. pyralis luciferase, luminescence, biochemical; Potency, µM (series often up to 115 µM), actives largely listed as inhibitors; 76,000 compounds, 2.5% hits; further: nearly all actives have a fitted effect of over 65% in size
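Purified 10nM P. pyralis luciferase with 10uM D-luciferin and 10uM ATP in 50mM Tris acetate pH 7.5, 10mM Mg acetate, 0.01% Tween-20, 0.05% BSA. qHTS titration; luminescence read by CCD imager.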
NIH3T3 tox: Cytotoxic Profiling in NIH 3T3 Cell Line of Diverse Libraries Using Quantitative High-Throughput Screening; NIH 3T3 viability, CellTiter-Glo ATP luminescence, 48-72 h; Potency, µM (highest dose often 96.7 µM), hits mostly inhibitors; 94,000 compounds, 4.3% hits; further: nearly all actives have a fitted effect of over 55% in size
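Cytotoxicity is measured as loss of cellular ATP: NIH 3T3 cells (400/well) are exposed to compound for 48 or 72 hr at 37 °C, then CellTiter-Glo luminescence is imaged after 10 min at room temperature.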
NPR1 antag: Natriuretic polypeptide receptor (hNpr1) antagonism - Primary qHTS; Potency, µM (highest dose often 46.3 µM), actives largely listed as inhibitors; 76,000 compounds, 1.6% hits; HEK293 hNpr1 GloSensor cGMP, ANP-stimulated luminescence; Atrial natriuretic peptide receptor 1 (Homo sapiens), P16066; calls by dose curve; further: nearly all actives have a fitted effect of over 60% in size
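HEK293 cells stably expressing human Npr1 and cGMP GloSensor pGS-40F, loaded 2 h with 2% GloSensor reagent, given compound 30 min at room temperature. Luminescence read before and 20 min after 0.1 nM hNppA.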
Large screens that a line does not name were inactive; ! = a repeat was not active. Unless noted, the call rests on the fitted dose curve; in most records, active means well fitted curve in the direction sought with a large enough effect; inconclusive means small, poorly fitted or top-dose-only effect, or another doubt; inactive means no such curve, though single readings can be large; an effect the other way counts as inactive or inconclusive.

O=[S+]1([O-])NC2(CCCN(Cc3ccccc3C(F)(F)F)C2)CNc2ccccc21 (centres undefined)	HEK293 tox 45µM, NIH3T3 tox inconclusive
COc1ccc(-c2ccc3ncc(Nc4ccnc(N5CCOCC5)c4)n3n2)cn1	HEK293 tox 28.2µM, NIH3T3 tox 22.4µM
CC(C)c1ccc(C(=O)N2CC(C(=O)NC3CCCCC3)C3(CCOCC3)C2)cc1 (centres undefined)	HEK293 tox inconclusive
O=[N+]([O-])c1cccc(-c2noc([C@@H]3C[C@@H](O)CN3CC3CCCCC3)n2)c1	HEK293 tox 63.1µM, NIH3T3 tox inconclusive
O=C(Cc1c[nH]c2ncc(-c3ccccc3)cc12)NCc1cnccn1	NIH3T3 tox inconclusive
Cc1ccc(N2CCC(NC(=O)Cc3cccc(F)c3)C2=O)cc1 (centres undefined)	HEK293 tox 25µM, NIH3T3 tox 32µM
Clc1ccc(CN2CC[C@H](c3nc4cc(Cl)ccc4o3)C2)cc1	HEK293 tox inconclusive, Luciferase inh inconclusive, NIH3T3 tox inconclusive
Cc1ocnc1C(=O)N(C)CC1CCCN(CCc2ccc(Cl)cc2)C1 (centres undefined)	HEK293 tox inconclusive
COc1cccc(N2CCN(C(=O)c3cc4c(s3)CN(C3CCCC3)C4)CC2)c1	HEK293 tox inconclusive, Luciferase inh inconclusive, NIH3T3 tox inconclusive
CN1C[C@@H](NC(=O)c2cnccn2)C[C@H]1c1nc(-c2ccc(OC(F)(F)F)cc2)no1	HEK293 tox 89.1µM, NIH3T3 tox inconclusive
O=C(C1CCCN1C(=O)Cc1cccc(Cl)c1)N1CCC(N2Cc3ccccc3C2=O)CC1 (centres undefined)	HEK293 tox inconclusive (no result: Luciferase inh, NPR1 antag)
COc1cccc(CN2CCOC3CCN(CCCc4ccccc4)CC3C2=O)c1 (centres undefined)	HEK293 tox inconclusive, NIH3T3 tox 79µM
COc1ccc(-c2cc(C(=O)N3CCOC(c4ccc(F)cc4)C3)[nH]n2)cc1 (centres undefined)	HEK293 tox inconclusive, NIH3T3 tox inconclusive
COc1cccc(CN2Cc3cc(NC(=O)CC(C)(C)C)ccc3OC(C)C2=O)c1OC (centres undefined)	HEK293 tox inconclusive
Cc1noc(C)c1-c1cc2cc(CO)oc2c(-c2ccc(F)c(Cl)c2)n1	HEK293 tox 50.1µM, NIH3T3 tox 22.4µM
CC(=O)N1CCc2nc(C3CC3)nc(-c3ccc(O)cc3)c2CC1	none (no result: Luciferase inh, NPR1 antag)
COc1ccccc1C(=O)NC1CCCc2c1[nH]c1c(Cl)cccc21 (centres undefined)	HEK293 tox inconclusive, NIH3T3 tox inconclusive
CN(Cc1ccc(F)cc1)C(=O)c1cn(Cc2ccccc2C(F)(F)F)nn1	HEK293 tox 7.9µM, NIH3T3 tox inconclusive
CC(=O)Nc1ccc(C2(C(=O)N(C)Cc3ccccc3)CCCCC2)cc1	HEK293 tox 50.1µM, NIH3T3 tox inconclusive
CSc1cccc(NC(=O)Nc2cccc(-c3ccc(N4CCCC4)nn3)c2)c1	HEK293 tox inconclusive, Luciferase inh 1.8µM, NIH3T3 tox inconclusive
C=CCNC(=O)[C@@H]1Cc2cn(Cc3cc(C)on3)c3cccc(c23)[C@H](CC(C)C)N1	HEK293 tox 70.8µM, NIH3T3 tox 79.4µM
CC(=O)NCCNC(=O)C[C@@H]1CCNC[C@@H]1Cc1cc(-c2ccccc2)on1	none
CCCCc1cc(C[C@H]2CNCC[C@H]2CC(=O)N(C)Cc2ccccc2)no1	HEK293 tox 100µM, NIH3T3 tox inconclusive
COCCCn1c(=O)c(C(=O)N2CCN(c3ncccn3)CC2)nc2cccnc21	none (no result: Luciferase inh, NPR1 antag)
COC(=O)[C@@H]1Cc2c([nH]c3ccccc23)[C@H]2C[C@H](NCCO)C[C@@H](c3ccccc3)N21	HEK293 tox inconclusive, Luciferase inh inconclusive, NIH3T3 tox 45µM
O=C(c1ccccc1Cl)N1CCC2(C1)C(=O)N(CCc1ccccc1)c1ccccc12 (centres undefined)	HEK293 tox 40µM!, NIH3T3 tox inconclusive
Cc1ccccc1-c1nccc2c(=O)cc(N(C)C3CCOCC3)oc12	NIH3T3 tox 25µM
COc1cccc(CC(=O)NCc2nnc3c(-c4nc(C(C)C)no4)cccn23)c1	none
Cc1ccc(-c2cc(C(=O)NCCN3CCN(C)CC3)n(C)c2)cc1	HEK293 tox inconclusive, NIH3T3 tox inconclusive
CCn1nccc1C(=O)N1CCC(c2noc(COc3ccc(F)cc3)n2)C1 (centres undefined)	HEK293 tox 45µM, NIH3T3 tox inconclusive
